Source: PubChem BioAssay (NCATS)
Values without a mark were called inactive. Results filed as inconclusive are left out. Activity calls are given as the source filed them. Unless noted, calls come from the whole dose curve; as a rule, active = well fitted curve in either direction with a large enough effect (not every such curve was filed as active); inconclusive = small, poorly fitted or top-dose-only effect, or another doubt; inactive = flat fitted curve, though single readings scatter.

Tests used:
[1] = biological target: Lysosomal acid glucosylceramidase (Homo sapiens) (UniProt P04062); assay: Glucocerebrosidase-p2 (AID 348; in the data active = potency below about 10 µM; note: potency is the fitted concentration of half-maximal effect); conditions: purified GBA, blue fluorogenic substrate, 40 min
Sequence of Lysosomal acid glucosylceramidase (Homo sapiens) (P04062 whole entry, looked up): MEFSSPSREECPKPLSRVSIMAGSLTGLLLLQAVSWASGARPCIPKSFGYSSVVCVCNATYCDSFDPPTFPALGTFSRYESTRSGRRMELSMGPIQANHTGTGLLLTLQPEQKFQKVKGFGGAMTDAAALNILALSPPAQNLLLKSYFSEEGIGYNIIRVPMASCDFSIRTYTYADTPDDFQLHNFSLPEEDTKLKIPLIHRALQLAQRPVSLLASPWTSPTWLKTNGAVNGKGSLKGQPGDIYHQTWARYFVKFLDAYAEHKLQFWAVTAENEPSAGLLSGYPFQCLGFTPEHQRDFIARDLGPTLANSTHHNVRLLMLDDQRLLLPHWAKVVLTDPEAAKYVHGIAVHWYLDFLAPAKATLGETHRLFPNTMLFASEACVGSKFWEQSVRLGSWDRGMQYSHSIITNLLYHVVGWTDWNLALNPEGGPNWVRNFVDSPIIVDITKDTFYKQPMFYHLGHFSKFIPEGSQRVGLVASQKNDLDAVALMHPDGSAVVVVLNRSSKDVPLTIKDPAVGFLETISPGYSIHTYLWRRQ
Summary of the method: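 Normal human glucocerebrosidase (0.2 nM) with blue fluorogenic substrate (80 uM final) in citrate/phosphate pH 5.9 with 10mM sodium taurocholate, 0.01% tween-20; 40 min RT, NaOH/glycine stop; fluorescence Ex 365/Em 440; AC50 from a titration from 0.6 nM upwards.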

[2] = AP1 Signaling Pathway (AID 357); conditions: ME-180 AP-1-bla reporter, EGF-induced, beta-lactamase ratio, 5 h; at 7.69 µM (top of the series) unless noted;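 note: ME-180 reporter cells stimulated with EGF at its EC50 level; % is set by controls: 0 for no effect and ±100 for the full control effect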
Summary of the method: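 Modulation of EGF-driven AP-1 transcription was assessed with a beta-lactamase reporter in ME-180 cells. Compound and EC50 EGF were co-incubated 5 hours at 37 °C before 2.5-hour CCF4 loading at room temperature and dual-emission reading.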

[3] = biological target: Cytochrome P450 1A2 (Homo sapiens) (UniProt P05177); assay: p450-cyp1a2 (AID 410; calls by dose curve; note: potency is the fitted concentration of half-maximal effect;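 for activity change, negative = inhibition: -100% = full effect of reference inhibitor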); conditions: recombinant CYP1A2, luciferin-ME demethylation, luminescence; series mostly up to 57 µM
Sequence of Cytochrome P450 1A2 (Homo sapiens) (P05177 whole entry, looked up): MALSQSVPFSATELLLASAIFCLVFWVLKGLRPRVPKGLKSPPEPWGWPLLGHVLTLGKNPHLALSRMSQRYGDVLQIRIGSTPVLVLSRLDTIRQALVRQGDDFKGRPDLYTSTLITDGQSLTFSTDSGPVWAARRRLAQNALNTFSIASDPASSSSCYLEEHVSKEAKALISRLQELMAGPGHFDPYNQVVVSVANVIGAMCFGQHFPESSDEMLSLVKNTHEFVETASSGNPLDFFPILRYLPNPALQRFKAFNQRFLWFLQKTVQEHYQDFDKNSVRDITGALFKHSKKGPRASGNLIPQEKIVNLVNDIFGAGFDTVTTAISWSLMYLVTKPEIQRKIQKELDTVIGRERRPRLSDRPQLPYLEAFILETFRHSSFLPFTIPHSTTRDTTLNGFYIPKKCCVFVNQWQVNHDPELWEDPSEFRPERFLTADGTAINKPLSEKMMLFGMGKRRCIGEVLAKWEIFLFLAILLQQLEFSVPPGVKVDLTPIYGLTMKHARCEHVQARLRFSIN
Summary of the method: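 20nM CYP1A2, 100uM Luciferin-ME (=Km), 100mM KPO4; cpd 10 min RT; +NADPH regen, 60 min RT; stop/detect 20 min; luminescence. Normalized to furafylline 57 uM = full inhibition.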

[4] = NFAT Signaling Pathway (AID 444); conditions: Jurkat NFAT-bla M1, carbachol, beta-lactamase ratio, 5 h; at 7.69 µM (top of the series) unless noted;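 note: carbachol stimulus at about its EC50 of 1 µM final; % is set by controls: 0 for no effect and ±100 for the full control effect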
Summary of the method: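 Jurkat cells carrying an NFAT-driven β-lactamase reporter and co-transfected muscarinic M1 receptor were treated with compound plus carbachol (1 uM final, an EC50 level) for 5 h at 37 °C. CCF4 loading followed for 1 h at RT; 460/530 nm ratio gave %activity.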

[5] = Stat Signaling Pathway (AID 446); conditions: ME-180 SIE beta-lactamase reporter, IL-6 stimulated, 5 h; at 7.69 µM (top of the series) unless noted;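 note: ME-180 cervical cancer cells given 40 pM IL-6 alongside compound; SIE-controlled beta-lactamase reporter measured as 460/530 nm FRET emission ratio; % is set by controls: 0 for no effect and ±100 for the full control effect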
Summary of the method: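 FRET read-out (405 nm excitation, 460/530 nm emission) of a beta-lactamase reporter under a STAT-inducible element in ME-180 cervical carcinoma cells. Cells with compound receive 40 pM IL-6 for 5 h. Values are normalised to AC90 stimulation and AC90 JAK-inhibitor controls.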

[6] = biological target: Glucocorticoid receptor (Homo sapiens) (UniProt P04150); assay: GR-GFP Redistribution (AID 450;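 active = compounds whose dose series gives a full or clear partial fitted curve of increased nuclear translocation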; note: potency is the fitted concentration of half-maximal effect); conditions: U2OS GR-GFP nuclear translocation, laser cytometry, 2 h
Sequence of Glucocorticoid receptor (Homo sapiens) (P04150 whole entry, looked up, the tested form may be a part): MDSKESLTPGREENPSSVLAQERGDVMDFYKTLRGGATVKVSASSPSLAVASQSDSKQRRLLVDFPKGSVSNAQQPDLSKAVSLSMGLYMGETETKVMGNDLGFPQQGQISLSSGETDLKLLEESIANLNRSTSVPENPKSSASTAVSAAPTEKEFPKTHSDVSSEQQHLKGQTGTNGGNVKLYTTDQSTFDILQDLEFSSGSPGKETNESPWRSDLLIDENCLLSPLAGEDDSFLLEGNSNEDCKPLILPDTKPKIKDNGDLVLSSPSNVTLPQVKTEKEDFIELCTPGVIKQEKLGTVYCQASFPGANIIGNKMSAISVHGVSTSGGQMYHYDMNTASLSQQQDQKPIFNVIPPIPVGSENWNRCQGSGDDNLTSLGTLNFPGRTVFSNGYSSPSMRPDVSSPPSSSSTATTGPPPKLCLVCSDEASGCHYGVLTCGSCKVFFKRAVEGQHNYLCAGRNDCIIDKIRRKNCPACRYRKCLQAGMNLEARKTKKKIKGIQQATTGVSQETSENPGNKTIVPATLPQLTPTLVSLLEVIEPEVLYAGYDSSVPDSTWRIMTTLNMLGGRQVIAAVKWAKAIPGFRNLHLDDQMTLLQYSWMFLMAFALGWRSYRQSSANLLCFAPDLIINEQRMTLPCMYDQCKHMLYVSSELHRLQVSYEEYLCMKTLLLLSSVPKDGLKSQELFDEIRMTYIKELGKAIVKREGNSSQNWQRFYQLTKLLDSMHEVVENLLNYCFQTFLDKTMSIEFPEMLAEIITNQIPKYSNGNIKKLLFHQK

[7] = biological target: Glucocorticoid receptor (Homo sapiens) (UniProt P04150); assay: GR-EFC Redistribution (AID 451; calls by dose curve; note: potency is the fitted concentration of half-maximal effect); conditions: CHO-K1 GR-EFC translocation, beta-gal luminescence, 2 h
Summary of the method: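 CHO-K1 cells stably expressing nuclear-localized β-gal enzyme acceptor and GR fused C-terminally to the enzyme donor fragment; ligand-driven nuclear translocation restores β-gal by complementation. Compounds titrated up to 46 uM final, 2 h at 37 °C; luminescence read.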

[8] = biological target: Mitogen-activated protein kinase 10 (Mus musculus) (UniProt Q61831); assay: JNK3 AlphaScreen Assay (AID 530); conditions: JNK3 lysate, c-Jun phosphorylation; series mostly up to 57.1 µM;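 note: kinase came from lysate of stimulated human HepG2 cells; signal reports phosphorylation of biotinylated GST-cJun 1-79 at Ser73 with 10 µM ATP; % is set by controls: 0 for no effect and ±100 for the full control effect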
Summary of the method: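 Biotinylated GST-cJun(1-79) served as substrate for JNK3 in HepG2 lysates stimulated with IL-1beta and TNF-alpha. ATP was 10 uM final, pH 7.6. Ser73 phosphorylation was quantified by AlphaScreen (680 nm excitation).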

[9] = biological target: 3',5'-cyclic-AMP phosphodiesterase 4B (Homo sapiens) (UniProt Q07343); assay: qHTS Assay for Inhibitors of PDE-IV (AID 607; active = well fitted activation curve with a large enough effect in the main read-out, with a control signal flat, not every such curve was filed as active; note: % of control where 0% means no effect); conditions: HEK293 ACTOne CNG channel cells, membrane potential fluorescence; series mostly up to 22.9 µM
Sequence of 3',5'-cyclic-AMP phosphodiesterase 4B (Homo sapiens) (Q07343 whole entry, looked up): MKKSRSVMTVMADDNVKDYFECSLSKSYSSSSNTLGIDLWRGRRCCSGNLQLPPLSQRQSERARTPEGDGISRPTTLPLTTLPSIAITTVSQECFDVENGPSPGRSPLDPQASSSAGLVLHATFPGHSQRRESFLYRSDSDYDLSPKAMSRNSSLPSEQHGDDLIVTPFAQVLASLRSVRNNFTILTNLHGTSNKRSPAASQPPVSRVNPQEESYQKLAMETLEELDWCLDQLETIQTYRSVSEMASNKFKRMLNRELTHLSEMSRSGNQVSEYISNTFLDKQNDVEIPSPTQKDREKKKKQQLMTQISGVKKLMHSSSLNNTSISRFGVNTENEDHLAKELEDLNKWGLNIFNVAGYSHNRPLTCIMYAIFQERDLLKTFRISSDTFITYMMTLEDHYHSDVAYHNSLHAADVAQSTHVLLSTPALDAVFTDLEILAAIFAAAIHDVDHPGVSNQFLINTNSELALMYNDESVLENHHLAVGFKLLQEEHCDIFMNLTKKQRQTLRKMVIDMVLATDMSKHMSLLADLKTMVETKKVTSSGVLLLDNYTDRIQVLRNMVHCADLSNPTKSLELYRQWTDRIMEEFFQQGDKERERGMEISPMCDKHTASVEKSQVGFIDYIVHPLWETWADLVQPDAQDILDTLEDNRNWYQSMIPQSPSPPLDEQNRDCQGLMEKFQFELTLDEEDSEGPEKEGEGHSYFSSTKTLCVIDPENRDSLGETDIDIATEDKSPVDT
Summary of the method: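 Cell-based read-out of cAMP via a modified cyclic nucleotide-gated channel and membrane potential dye (535/590 nm) in HEK293 cells expressing PDE4 endogenously. Compounds tested up to 22.9 uM final; 100 uM RO 20-1724 reference.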

[10] = biological target: Cytochrome P450 3A4 (Homo sapiens) (UniProt P08684); assay: qHTS Assay for Activators of Cytochrome P450 3A4 (AID 885; active = well fitted curve in the direction sought with a large enough effect; an effect the other way counts as inactive or inconclusive; note: nearly all actives have a fitted effect of over 65% in size); conditions: recombinant CYP3A4, Luciferin-PPXE luminescence, 60 min; series mostly up to 57.1 µM
Sequence of Cytochrome P450 3A4 (Homo sapiens) (P08684 whole entry, looked up): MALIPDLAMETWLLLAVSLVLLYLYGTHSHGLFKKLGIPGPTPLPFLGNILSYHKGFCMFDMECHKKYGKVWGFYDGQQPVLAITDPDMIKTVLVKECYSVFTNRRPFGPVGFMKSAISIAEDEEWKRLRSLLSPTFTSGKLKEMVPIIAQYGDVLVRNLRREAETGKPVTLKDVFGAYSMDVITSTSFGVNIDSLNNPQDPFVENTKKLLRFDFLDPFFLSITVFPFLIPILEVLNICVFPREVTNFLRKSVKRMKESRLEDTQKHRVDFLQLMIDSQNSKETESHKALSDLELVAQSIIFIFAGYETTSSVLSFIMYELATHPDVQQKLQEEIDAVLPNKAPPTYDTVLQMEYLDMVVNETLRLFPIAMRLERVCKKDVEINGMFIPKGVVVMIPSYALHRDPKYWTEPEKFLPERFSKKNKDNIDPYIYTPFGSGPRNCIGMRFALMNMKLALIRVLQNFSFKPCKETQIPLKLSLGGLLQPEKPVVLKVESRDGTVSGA
Summary of the method: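 Luminescent readout of luciferin formed from 25 uM Luciferin-PPXE (KM level) by 20 nM CYP3A4 in 200 mM KPO4, with 60 min NADPH-driven reaction at room temperature after 10 min compound exposure. Ketoconazole (57 uM) defined 100% inhibition.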

[11] = Primary qHTS for small molecule stabilizers of the endoplasmic reticulum resident proteome: Secreted ER Calcium Modulated Protein (SERCaMP) assay (AID 1508630; active = well fitted curve in the direction sought with a large enough effect; an effect the other way counts as inactive or inconclusive; note: % is set by controls: 0 for no effect and ±100 for the full control effect); conditions: SH-SY5Y GLuc-SERCaMP (Gaussia luciferase released on ER calcium loss) secretion, thapsigargin, luminescence; series mostly up to 38.4 µM
Summary of the method: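 The SH-SY5Y reporter protocol was run at 3 concentrations up to 38.3 uM (primary) or 11 concentrations (follow-up): 16 h compound, 100 nM thapsigargin for 4 h, then extracellular luciferase luminescence.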

[12] = biological target: Cytochrome P450 3A4 (Homo sapiens) (UniProt P08684); assay: qHTS Assay for Inhibitors and Substrates of Cytochrome P450 3A4 (AID 884; active = well fitted curve in the direction sought with a large enough effect; an effect the other way counts as inactive or inconclusive; note: nearly all actives have a fitted effect of over 50% in size; note: potency is the fitted concentration of half-maximal effect); conditions: recombinant CYP3A4, Luciferin-PPXE luminescence; series mostly up to 57.1 µM
Summary of the method: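 Luminescent readout of luciferin produced by CYP3A4 (20 nM) dealkylation of Luciferin-PPXE, 25 uM (its KM). NADPH-driven reaction ran 60 min at RT after 10 min compound preincubation; data scaled to 57 uM ketoconazole as 100% inhibition.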

[13] = biological target: Cytochrome P450 2C19 (Homo sapiens) (UniProt P33261); assay: qHTS Assay for Inhibitors and Substrates of Cytochrome P450 2C19 (AID 899; active = well fitted curve in the direction sought with a large enough effect; an effect the other way counts as inactive or inconclusive; note: potency is the fitted concentration of half-maximal effect; nearly all actives have a fitted effect of over 60% in size); conditions: recombinant CYP2C19, luciferin-H EGE luminescence; series mostly up to 57.1 µM
Sequence of Cytochrome P450 2C19 (Homo sapiens) (P33261 whole entry, looked up): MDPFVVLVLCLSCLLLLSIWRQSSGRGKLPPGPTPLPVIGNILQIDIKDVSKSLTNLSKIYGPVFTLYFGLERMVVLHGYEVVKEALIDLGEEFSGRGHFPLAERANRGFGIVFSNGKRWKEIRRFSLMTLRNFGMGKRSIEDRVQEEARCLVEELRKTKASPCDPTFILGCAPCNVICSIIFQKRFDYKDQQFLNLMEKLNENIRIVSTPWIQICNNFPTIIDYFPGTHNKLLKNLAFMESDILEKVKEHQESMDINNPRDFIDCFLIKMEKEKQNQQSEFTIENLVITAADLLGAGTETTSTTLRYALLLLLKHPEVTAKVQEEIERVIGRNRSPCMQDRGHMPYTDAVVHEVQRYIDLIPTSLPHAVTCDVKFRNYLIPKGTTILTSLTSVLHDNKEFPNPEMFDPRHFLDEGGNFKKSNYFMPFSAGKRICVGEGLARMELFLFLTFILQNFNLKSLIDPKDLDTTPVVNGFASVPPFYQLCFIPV
Summary of the method: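 Human CYP2C19 (5nM) with Luciferin-H EGE at 10uM (its KM) in 50mM KPO4 was preincubated with compound for 10 min at 37C. NADPH regeneration started a 60 min 37C reaction. Luciferin was read by luminescence, normalized to 57uM ketoconazole.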

[14] = Confirmation and Secondary Assay for Modulators of Hemoglobin Beta Chain Splicing at IVS2 654 locus (AID 910; active = well fitted curve in the direction sought with a large enough effect; an effect the other way counts as inactive or inconclusive;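 note: per-well total GFP intensity by laser scanning cytometry after 2-day treatment; % of control where 0% means no effect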); conditions: HeLa EGFP-654 splicing reporter, GFP fluorescence, 48 h; series mostly up to 38.3 µM
Summary of the method: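 HeLa cells stably carrying EGFP interrupted by mutant beta-globin IVS2-654 intron (CMV-driven) were treated with compound for 2 days at 37C; corrected splicing was scored as total peak GFP intensity per well (488 nm excitation, 500-520 nm emission).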

[15] = qHTS Assay for Identification of Small Molecule Agonists for Hypoxia Response Element Signaling Pathway (AID 914; active = well fitted activation curve with a large enough effect in the signal ratio, with a control signal flat, not every such curve was filed as active; the % refers to the signal ratio; note: % of control where 0% means no effect); conditions: ME-180 (cervical carcinoma) HRE-bla reporter, beta-lactamase ratio, CoCl2, 17 h; activation: hits give high values
Summary of the method: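 Read-out: CCF4 FRET ratio of 460nm to 530nm emission (excitation 405nm) after 2.5 hours at room temperature, taken from HRE-bla ME-180 cells that had been exposed to compound and EC50 CoCl2 for 17 hours.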

[16] = Confirmation and Secondary Assay for Modulators of Hemoglobin Beta Chain Splicing at IVS2 705 locus (AID 930; active = well fitted curve in the direction sought with a large enough effect; an effect the other way counts as inactive or inconclusive;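 note: HeLa cells stably expressing the EGFP-705 splicing reporter; GFP fluorescence per well restored by corrected splicing of the IVS2-705 intron in EGFP; % of control where 0% means no effect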); conditions: HeLa EGFP-705 splicing reporter, GFP fluorescence, 48 h; series mostly up to 38.3 µM
Summary of the method: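 HeLa EGFP-705 reporter; 500 cells/well, o/n 37C 5% CO2; cpd 2 d; 488 ex/500-520 em laser scan; total peak GFP intensity/well. Ref: 500 nM […] antisense PNA.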

[17] = biological target: Ubiquitin carboxyl-terminal hydrolase 1 (Homo sapiens) (UniProt O94782); assay: Inhibitors of USP1/UAF1: Pilot qHTS (AID 504865; active = well fitted curve in the direction sought with a large enough effect; an effect the other way counts as inactive or inconclusive;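 note: rhodamine fluorescence freed from ubiquitin-rhodamine substrate followed over time; top concentration of the series differs between compounds; % is set by controls: 0 for no effect and ±100 for the full control effect; nearly all actives have a fitted effect of over 35% in size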); conditions: purified USP1/UAF1, Ub-rhodamine cleavage fluorescence; series mostly up to 54.9 µM
Sequence of Ubiquitin carboxyl-terminal hydrolase 1 (Homo sapiens) (O94782 whole entry, looked up): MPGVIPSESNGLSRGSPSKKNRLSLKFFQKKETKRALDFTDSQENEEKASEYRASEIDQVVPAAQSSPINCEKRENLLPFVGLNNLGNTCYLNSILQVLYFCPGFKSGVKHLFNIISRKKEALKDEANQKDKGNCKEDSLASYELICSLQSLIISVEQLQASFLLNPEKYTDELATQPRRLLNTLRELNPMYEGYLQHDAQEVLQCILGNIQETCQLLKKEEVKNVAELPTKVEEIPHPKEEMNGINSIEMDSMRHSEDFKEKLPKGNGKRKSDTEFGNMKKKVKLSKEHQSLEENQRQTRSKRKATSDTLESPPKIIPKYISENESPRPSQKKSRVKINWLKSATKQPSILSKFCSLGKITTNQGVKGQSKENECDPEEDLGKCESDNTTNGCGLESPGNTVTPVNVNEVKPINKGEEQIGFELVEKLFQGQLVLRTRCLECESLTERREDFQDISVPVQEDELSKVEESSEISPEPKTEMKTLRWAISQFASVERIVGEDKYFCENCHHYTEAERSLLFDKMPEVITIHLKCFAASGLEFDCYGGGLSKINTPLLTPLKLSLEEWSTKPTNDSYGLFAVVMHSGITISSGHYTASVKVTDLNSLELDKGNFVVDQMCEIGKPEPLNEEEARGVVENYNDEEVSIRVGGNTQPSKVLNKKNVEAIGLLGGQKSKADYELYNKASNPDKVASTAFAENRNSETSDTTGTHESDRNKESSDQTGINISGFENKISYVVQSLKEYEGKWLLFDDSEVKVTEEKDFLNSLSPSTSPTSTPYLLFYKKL
Summary of the method: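 Deubiquitinase activity followed as kinetic rhodamine fluorescence release from 150 nM Ub-Rho. 1 nM USP1/UAF1 with compound, after 15 min room-temperature preincubation, in HEPES pH 7.8 buffer containing TCEP, EDTA, BSA and Tween-20.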

[18] = biological target: Cytochrome P450 2C9 (Homo sapiens) (UniProt P11712); assay: qHTS Assay for Inhibitors and Substrates of Cytochrome P450 2C9 (AID 883; active = well fitted curve in the direction sought with a large enough effect; an effect the other way counts as inactive or inconclusive; note: potency is the fitted concentration of half-maximal effect; nearly all actives have a fitted effect of over 60% in size); conditions: recombinant CYP2C9, luciferin-H luminescence, 60 min; series mostly up to 57.1 µM
Sequence of Cytochrome P450 2C9 (Homo sapiens) (P11712 whole entry, looked up): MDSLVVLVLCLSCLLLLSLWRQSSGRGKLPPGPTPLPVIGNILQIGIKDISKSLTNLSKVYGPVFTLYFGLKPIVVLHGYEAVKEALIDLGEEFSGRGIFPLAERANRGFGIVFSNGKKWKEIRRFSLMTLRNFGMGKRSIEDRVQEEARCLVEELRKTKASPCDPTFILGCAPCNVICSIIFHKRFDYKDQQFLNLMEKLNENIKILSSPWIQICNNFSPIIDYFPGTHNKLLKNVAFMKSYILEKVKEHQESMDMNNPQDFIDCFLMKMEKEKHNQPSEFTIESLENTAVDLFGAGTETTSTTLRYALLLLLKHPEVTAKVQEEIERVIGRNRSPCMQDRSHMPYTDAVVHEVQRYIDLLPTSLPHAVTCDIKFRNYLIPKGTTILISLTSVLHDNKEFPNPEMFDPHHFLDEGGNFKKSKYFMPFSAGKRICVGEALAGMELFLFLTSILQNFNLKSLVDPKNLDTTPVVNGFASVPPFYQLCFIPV
Summary of the method: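 Human CYP2C9 (10nM) hydroxylated Luciferin-H (100uM, at its KM) to luciferin in 25mM KPO4. Compound was preincubated 10 min at 37C, then NADPH regeneration started a 60 min reaction at 37C. Luminescence was read after detection reagent, normalized to 57uM sulphaphenazole.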

Row | SMILES | Potency [1] [µM] | activity change, negative = inhibition [2] [%] | Potency [3] | activity change, negative = inhibition [4] [%] | activity, negative = inhibition [5] [%] | Potency [6] [µM] | Potency [7] [µM] | Potency [8] | Potency [9] | Potency [10] | outcome [11] | Potency [12] | Potency [13] | Potency [14] | activation [15] [%] | outcome [16] | Potency [17] | Potency [18]
1 | Cc1nc2cnc(N(C)C)nc2n(C)c1=O | > 11.4 | -9.37 | 3.98 µM (active) | -9.43 | 0.339 | > 9.22 | > 46 | inactive | inactive | inactive | inactive | – | – | – | – | – | – | –
2 | Cc1cccc(CNc2ncncc2-c2cccc(NS(C)(=O)=O)c2)c1 | > 11.4 | -5.04 | 12.6 µM (active) | 8.42 | 0.163 | – | > 46 | inactive | inactive | inactive | inactive | 0.158 µM (active) | 6.31 µM (active) | inactive | 3.55 | inactive | inactive | –
3 | COc1cccc(Nc2ncc3nc(CCc4ccccc4)c(=O)n(CCC#N)c3n2)c1 | > 11.4 | -11.6 | inactive | -14.1 | -2.69 | > 9.22 | > 46 | inactive | – | inactive | inactive | – | – | – | – | – | – | –
4 | CS(=O)(=O)N1CCC2(CCN(Cc3nccs3)CC2)CC1 | > 11.4 | 3.17 | inactive | 9.85 | -5.91 | – | > 46 | inactive | inactive | – | inactive | – | – | – | – | – | – | –
5 | CC(=O)N1CCC2(CC1)CCN(c1ccccn1)CC2 | > 11.4 | 1.64 | inactive | -29.8 | 6.98 | – | > 46 | inactive | inactive | – | inactive | – | – | – | – | – | – | –
6 | COCC(=O)N1CCC2(CC1)CN(Cc1ccccc1OC)C2 | > 11.4 | -2.68 | inactive | 9.66 | 14.6 | – | > 46 | inactive | inactive | – | inactive | – | – | – | – | – | – | –
7 | COCC(=O)N1CCC2(CCCN(C(=O)Nc3cccc(C#N)c3)C2)CC1 | > 11.4 | -3.42 | inactive | -3.66 | -1.02 | – | > 46 | inactive | inactive | – | inactive | – | – | – | – | – | – | –
8 | CC(=O)N1CCC2(CCCN(c3ncccn3)C2)CC1 | > 11.4 | -18.1 | inactive | 4.89 | -2.74 | – | > 46 | inactive | inactive | – | inactive | – | – | – | – | – | – | –
9 | Cc1noc(C)c1C(=O)N1CCC2(CCN(Cc3nccs3)CC2)CC1 | > 11.4 | 11.4 | 12.6 µM (active) | -0.611 | 11.5 | – | > 46 | inactive | inactive | – | inactive | – | – | – | – | – | – | –
10 | CC(=O)N1CCC2(CC1)CCN(c1ccc(-c3ccccc3)cc1)CC2 | > 11.4 | 47.5 | 10 µM (active) | -28 | -16.9 | – | > 46 | inactive | inactive | – | inactive | – | – | – | – | – | – | –
11 | O=c1c(-c2cccc(F)c2)nc2cncnc2n1-c1ccccc1 | > 11.4 | -10.3 | 10 µM (active) | -2.26 | -2.29 | > 9.22 | > 46 | inactive | – | inactive | inactive | – | – | – | – | – | – | –
12 | COc1ccc(NC(=O)N2CCC3(CC2)CCN(C(=O)c2cccn2C)CC3)cc1 | > 11.4 | -7.7 | inactive | -0.784 | 2.55 | – | > 46 | inactive | inactive | – | inactive | inactive | – | – | – | – | – | –
13 | COC(=O)N1CCC2(CC1)CN(C(=O)Nc1ccc(OC)cc1)C2 | > 11.4 | -27.1 | inactive | 14.1 | -0.967 | – | > 46 | inactive | inactive | – | inactive | – | – | – | – | – | – | –
14 | COC(=O)N1CCC2(CCCN(C(=O)Nc3ccccc3)C2)CC1 | > 11.4 | -8.56 | inactive | 8.44 | -0.296 | – | > 46 | inactive | inactive | – | inactive | – | – | – | – | – | – | –
15 | COCC(=O)N1CCC2(CC1)CN(C(=O)Nc1ccccc1)C2 | > 11.4 | 7.47 | 12.6 µM (active) | 18.9 | -7.39 | – | > 46 | inactive | inactive | – | inactive | – | 5.01 µM (active) | – | – | – | – | 1.58 µM (active)
16 | CS(=O)(=O)N1CCC2(CCCN(C(=O)Nc3cccc(F)c3)C2)CC1 | > 11.4 | 3.4 | inactive | 10.8 | -4.84 | – | > 46 | inactive | inactive | – | inactive | – | – | – | – | – | – | –
